Reference: ChEMBL document CHEMBL1961873, “Compounds: GSK PKIS; Assays: Nanosyn kinase panel” (2012)

Each molecule was assayed against Protein kinase C theta type (Homo sapiens) (UniProt Q04759). Conditions: at 1 µM.
Sequence of Protein kinase C theta type (Homo sapiens) (Q04759 whole entry, looked up): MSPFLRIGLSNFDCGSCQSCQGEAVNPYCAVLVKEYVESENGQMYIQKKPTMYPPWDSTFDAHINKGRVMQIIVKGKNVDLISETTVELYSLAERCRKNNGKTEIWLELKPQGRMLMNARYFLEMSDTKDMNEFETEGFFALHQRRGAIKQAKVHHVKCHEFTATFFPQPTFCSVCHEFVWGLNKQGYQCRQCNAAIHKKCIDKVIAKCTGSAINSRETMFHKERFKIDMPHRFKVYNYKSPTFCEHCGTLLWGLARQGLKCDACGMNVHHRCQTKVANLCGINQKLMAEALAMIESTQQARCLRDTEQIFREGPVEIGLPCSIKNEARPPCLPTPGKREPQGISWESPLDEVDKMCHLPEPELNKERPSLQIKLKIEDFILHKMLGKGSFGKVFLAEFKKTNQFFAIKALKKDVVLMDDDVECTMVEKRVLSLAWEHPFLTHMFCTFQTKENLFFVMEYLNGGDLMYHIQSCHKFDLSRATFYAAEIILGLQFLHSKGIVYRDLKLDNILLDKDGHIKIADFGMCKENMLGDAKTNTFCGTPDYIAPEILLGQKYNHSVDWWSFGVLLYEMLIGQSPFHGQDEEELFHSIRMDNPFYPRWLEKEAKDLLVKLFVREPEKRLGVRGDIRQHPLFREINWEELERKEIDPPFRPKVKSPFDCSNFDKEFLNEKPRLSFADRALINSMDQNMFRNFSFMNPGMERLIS

Point of comparison: `COc1ccc(-c2nn3ncccc3c2-c2ccnc(Nc3ccc(Cl)c(C(F)(F)F)c3)n2)cc1`, inhibition 2.55%. Against it:
- COc1ccc(-c2coc3ncnc(N)c23)cc1 — lower, 1.28%
- Cc1cc(O)cc(C)c1/C=C/c1cncc(-c2nn[nH]n2)c1 — higher, 3.08%
- NCc1ccc(-c2nc(-c3ccc(Cl)c(O)c3)c(-c3ccncc3)[nH]2)cc1 — lower, -0.18%
- Cc1ccc(C(=O)NC2CCCCC2)cc1-c1ccc(C(=O)NCC2CC2)cc1 — lower, 0.58%
- COc1cccc(-n2ncc3c(N/N=C/c4cccc(F)c4)ncnc32)c1 — lower, 2.23%
- [O-][S+]1CCN(Cc2ccc(-c3ccc4ncnc(Nc5ccc(OCc6ccccc6)c(F)c5)c4c3)o2)CC1 — lower, -0.73%
- COc1cc2c(cc1Nc1nc(N3CCc4ccccc43)c3cc[nH]c3n1)N(C(=O)CN(C)C)CC2 — lower, -0.74%
- COc1cc2ncn(-c3cc(OCc4ccccc4Cl)c(C(N)=O)s3)c2cc1OC — lower, 0.66%
- COc1ccccc1Nc1ncc(-c2ccccc2)o1 — higher, 3.02%
- c1cnn2ncc(-c3ccnc(Nc4ccc5c(c4)OCCO5)n3)c2c1 — higher, 5.92%
- CS(=O)(=O)CCN(CC#N)Cc1ccc(-c2ccc3ncnc(Nc4ccc(OCc5cccc(F)c5)c(Cl)c4)c3c2)o1 — lower, 0.92%
- CS(=O)(=O)CCNCc1ccc(-c2ccc3ncnc(Nc4ccc(OCc5cccc(F)c5)c(C(F)(F)F)c4)c3c2)o1 — higher, 2.71%
- CCn1c(-c2nonc2N)nc2ccncc21 — lower, 0%
- Nc1ncnc2occ(-c3ccc(NC(=O)Nc4cccc(C(F)(F)F)c4)cc3)c12 — higher, 2.66%
- CC(C)=Cc1cccc2c1/C(=N/Nc1ccc(S(N)(=O)=O)cc1)C(=O)N2 — higher, 6.89%
- Fc1cccc(COc2ccc(Nc3ncnc4cc(-c5ccc[nH]5)sc34)cc2Cl)c1 — lower, 2.17%
- CCN1CCC(CC(=O)Nc2n[nH]c3nc(-c4cccs4)c(Br)cc23)CC1 — lower, -0.68%
- NC(=O)c1ccc(-c2nc(-c3ccccn3)c(-c3ccc4c(c3)OCO4)[nH]2)cc1 — lower, 1.31%
- CCn1c(-c2nonc2N)nc2c(C#CC(C)(C)O)nc(OC[C@@H](N)c3ccccc3)cc21 — higher, 52.5%
- CCn1c(-c2nonc2N)nc2cncc(C(=O)N3CC[C@H](N)C3)c21 — higher, 23.8%
- Cc1ccc(NC(=O)c2ccnc(N3CCCC3)c2)cc1-c1ccc(C(=O)NCC2CC2)cc1 — higher, 3.17%
- COc1cc(C)c(NC(=O)CN(C)C)cc1Nc1nc(Nc2cccc(F)c2C(N)=O)c2cc[nH]c2n1 — lower, 0.13%
- CCn1c(-c2nonc2N)nc2cnc(Oc3cccc(NC(=O)c4ccc(OCCN5CCOCC5)cc4)c3)cc21 — higher, 67.4%
- Nc1nc(-c2ccc3c(c2)C(=Cc2cc(Br)c(O)c(Br)c2)C(=O)N3)cs1 — lower, 0.33%
- COc1ccc(-c2ccncc2)cc1C(N)=O — higher, 4.84%
- CC1=C(C(=O)Nc2ccc3[nH]ncc3c2)C(c2ccc(Cl)c(Cl)c2)CC(=O)N1 (stereo not drawn) — higher, 5.07%
- Fc1cccc(COc2ccc(Nc3ncnc4sc(-c5cccs5)cc34)cc2Cl)c1 — lower, 0.01%
- CN1CCC(C(=O)Nc2n[nH]c3nnc(-c4ccccc4)cc23)CC1 — higher, 3.84%
- Cc1nn(C)c2cc(N(C)c3ccnc(Nc4cccc(S(N)(=O)=O)c4)n3)ccc12 — lower, 2.49%
- COC(=O)Nc1nc2cc(Oc3ccc(NC(=O)Nc4cccc(C(=O)O)c4)cc3)ccc2[nH]1 — lower, 2.02%
- CS(=O)(=O)CCNCc1nc(-c2ccc3ncnc(Nc4ccc(F)c(Cl)c4)c3c2)cs1 — lower, 2.27%
- CS(=O)(=O)CCNCc1ccc(-c2ccc3ncnc(Nc4ccc(OCc5ccccc5)c(Cl)c4)c3c2)o1 — lower, 0.16%
- COC(=O)Nc1nc2cc(Oc3cccc(NC(=O)Nc4cc(C(F)(F)F)ccc4F)c3)ccc2[nH]1 — lower, -0.91%

Each molecule was assayed against Protein kinase C beta type (Homo sapiens) (UniProt P05771). Conditions: at 0.1 µM.
Sequence of Protein kinase C beta type (Homo sapiens) (P05771 2-671 limits assumed): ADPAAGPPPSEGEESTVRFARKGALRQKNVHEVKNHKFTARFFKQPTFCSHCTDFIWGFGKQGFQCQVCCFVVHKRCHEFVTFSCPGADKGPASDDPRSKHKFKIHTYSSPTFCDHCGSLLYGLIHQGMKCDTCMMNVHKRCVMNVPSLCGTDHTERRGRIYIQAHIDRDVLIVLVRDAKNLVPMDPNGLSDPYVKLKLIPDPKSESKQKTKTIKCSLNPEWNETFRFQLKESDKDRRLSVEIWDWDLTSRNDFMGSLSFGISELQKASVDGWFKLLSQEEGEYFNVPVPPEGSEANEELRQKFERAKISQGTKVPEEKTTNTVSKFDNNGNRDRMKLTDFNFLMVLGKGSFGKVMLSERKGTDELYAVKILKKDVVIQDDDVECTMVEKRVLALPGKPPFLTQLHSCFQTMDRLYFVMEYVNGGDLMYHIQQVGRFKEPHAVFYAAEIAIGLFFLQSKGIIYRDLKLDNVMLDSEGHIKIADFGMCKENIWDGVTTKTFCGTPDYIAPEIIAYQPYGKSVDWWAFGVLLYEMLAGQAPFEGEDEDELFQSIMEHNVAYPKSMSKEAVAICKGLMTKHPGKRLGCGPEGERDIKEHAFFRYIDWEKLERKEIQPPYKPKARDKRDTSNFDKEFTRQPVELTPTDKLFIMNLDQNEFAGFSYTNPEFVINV

Point of comparison: `CN1CCC(C(=O)Nc2n[nH]c3nnc(-c4ccccc4)cc23)CC1`, inhibition 1.32%. Against it:
- COc1ccc(-c2coc3ncnc(N)c23)cc1 — higher, 1.62%
- Cc1cc(O)cc(C)c1/C=C/c1cncc(-c2nn[nH]n2)c1 — lower, 1.15%
- NCc1ccc(-c2nc(-c3ccc(Cl)c(O)c3)c(-c3ccncc3)[nH]2)cc1 — lower, 0.76%
- Cc1ccc(C(=O)NC2CCCCC2)cc1-c1ccc(C(=O)NCC2CC2)cc1 — lower, 1.11%
- COc1cccc(-n2ncc3c(N/N=C/c4cccc(F)c4)ncnc32)c1 — higher, 1.7%
- [O-][S+]1CCN(Cc2ccc(-c3ccc4ncnc(Nc5ccc(OCc6ccccc6)c(F)c5)c4c3)o2)CC1 — lower, 0.35%
- COc1cc2c(cc1Nc1nc(N3CCc4ccccc43)c3cc[nH]c3n1)N(C(=O)CN(C)C)CC2 — lower, 1.14%
- COc1cc2ncn(-c3cc(OCc4ccccc4Cl)c(C(N)=O)s3)c2cc1OC — lower, 0.93%
- COc1ccccc1Nc1ncc(-c2ccccc2)o1 — lower, 1.12%
- c1cnn2ncc(-c3ccnc(Nc4ccc5c(c4)OCCO5)n3)c2c1 — lower, 0.79%
- CS(=O)(=O)CCN(CC#N)Cc1ccc(-c2ccc3ncnc(Nc4ccc(OCc5cccc(F)c5)c(Cl)c4)c3c2)o1 — lower, 0.59%
- CS(=O)(=O)CCNCc1ccc(-c2ccc3ncnc(Nc4ccc(OCc5cccc(F)c5)c(C(F)(F)F)c4)c3c2)o1 — higher, 1.67%
- COc1ccc(-c2nn3ncccc3c2-c2ccnc(Nc3ccc(Cl)c(C(F)(F)F)c3)n2)cc1 — lower, 0.91%
- CCn1c(-c2nonc2N)nc2ccncc21 — lower, -0.19%
- Nc1ncnc2occ(-c3ccc(NC(=O)Nc4cccc(C(F)(F)F)c4)cc3)c12 — higher, 1.71%
- CC(C)=Cc1cccc2c1/C(=N/Nc1ccc(S(N)(=O)=O)cc1)C(=O)N2 — lower, 0.32%
- Fc1cccc(COc2ccc(Nc3ncnc4cc(-c5ccc[nH]5)sc34)cc2Cl)c1 — lower, 0.99%
- CCN1CCC(CC(=O)Nc2n[nH]c3nc(-c4cccs4)c(Br)cc23)CC1 — lower, -1.4%
- NC(=O)c1ccc(-c2nc(-c3ccccn3)c(-c3ccc4c(c3)OCO4)[nH]2)cc1 — higher, 1.96%
- CCn1c(-c2nonc2N)nc2c(C#CC(C)(C)O)nc(OC[C@@H](N)c3ccccc3)cc21 — higher, 3.74%
- CCn1c(-c2nonc2N)nc2cncc(C(=O)N3CC[C@H](N)C3)c21 — higher, 11.4%
- Cc1ccc(NC(=O)c2ccnc(N3CCCC3)c2)cc1-c1ccc(C(=O)NCC2CC2)cc1 — lower, 1.24%
- COc1cc(C)c(NC(=O)CN(C)C)cc1Nc1nc(Nc2cccc(F)c2C(N)=O)c2cc[nH]c2n1 — lower, 0.38%
- CCn1c(-c2nonc2N)nc2cnc(Oc3cccc(NC(=O)c4ccc(OCCN5CCOCC5)cc4)c3)cc21 — higher, 11.6%
- Nc1nc(-c2ccc3c(c2)C(=Cc2cc(Br)c(O)c(Br)c2)C(=O)N3)cs1 — lower, -0.52%
- COc1ccc(-c2ccncc2)cc1C(N)=O — lower, 0.88%
- CC1=C(C(=O)Nc2ccc3[nH]ncc3c2)C(c2ccc(Cl)c(Cl)c2)CC(=O)N1 (stereo not drawn) — lower, 0.17%
- Fc1cccc(COc2ccc(Nc3ncnc4sc(-c5cccs5)cc34)cc2Cl)c1 — lower, -0.19%
- Cc1nn(C)c2cc(N(C)c3ccnc(Nc4cccc(S(N)(=O)=O)c4)n3)ccc12 — higher, 2.72%
- COC(=O)Nc1nc2cc(Oc3ccc(NC(=O)Nc4cccc(C(=O)O)c4)cc3)ccc2[nH]1 — lower, -0.5%
- CS(=O)(=O)CCNCc1nc(-c2ccc3ncnc(Nc4ccc(F)c(Cl)c4)c3c2)cs1 — lower, -0.23%
- CS(=O)(=O)CCNCc1ccc(-c2ccc3ncnc(Nc4ccc(OCc5ccccc5)c(Cl)c4)c3c2)o1 — lower, -0.28%
- COC(=O)Nc1nc2cc(Oc3cccc(NC(=O)Nc4cc(C(F)(F)F)ccc4F)c3)ccc2[nH]1 — higher, 3.01%
